In PubChem BioAssay (NCI):
The panel holds about 83,000 compounds, 20% with a hit somewhere; the sample as a whole holds those more often.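 Interpretation: 100, growth as untreated; towards 0, rising growth inhibition; 0, no net growth; 0 to -100, cell death. Compounds scoring below 10 were considered active.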 Activity calls are given as the source filed them.

Experiments:
Assay in all cases: NCI-60 one-dose screen, 48 h (100 = growth as untreated, 0 = no growth, -100 = all killed)
Details in all cases: 10 µM unless noted
NCI-H23 lung = system: NCI-H23 lung
NCI-H226 lung = system: NCI-H226 lung
NCI-H322M lung = system: NCI-H322M lung
HOP-62 NSCLC = system: HOP-62 NSCLC
NCI-H460 lung = system: NCI-H460 lung
HOP-92 NSCLC = system: HOP-92 NSCLC
NCI-H522 lung = system: NCI-H522 lung
A549/ATCC NSCLC = system: A549/ATCC NSCLC
786-0 renal = system: 786-0 renal
COLO 205 colon = system: COLO 205 colon
DU-145 prostate = system: DU-145 prostate
K-562 leukemia = system: K-562 leukemia
MALME-3M melanoma = system: MALME-3M melanoma
MDA-MB-231 breast = system: MDA-MB-231 breast
RXF 393 renal = system: RXF 393 renal
SF-268 CNS = system: SF-268 CNS
SF-295 CNS = system: SF-295 CNS
SF-539 CNS = system: SF-539 CNS
UACC-257 melanoma = system: UACC-257 melanoma
M14 melanoma = system: M14 melanoma

Measured: growth

CC(=O)N1N=C(c2ccc(F)cc2)CC1c1sc(N(C)Cc2ccccc2)nc1Cl (stereo not given)
inactive: NCI-H23 lung 85.1% | NCI-H226 lung 102% | NCI-H322M lung 99.6% | HOP-62 NSCLC 91.7% | NCI-H460 lung 106% | HOP-92 NSCLC 85.9% | NCI-H522 lung 81.6% | A549/ATCC NSCLC 88.6% | 786-0 renal 84.9% | COLO 205 colon 98.7% | DU-145 prostate 103% | K-562 leukemia 75.1% | MALME-3M melanoma 102% | MDA-MB-231 breast 101% | RXF 393 renal 101% | SF-268 CNS 87.1% | SF-295 CNS 97.6% | SF-539 CNS 104% | UACC-257 melanoma 118% | M14 melanoma 95.2%

Cc1cccc(-c2nnc(SCC(=O)Nc3ncc(Cc4ccccc4)s3)n2N2C(=O)CSC2=S)c1
active: HOP-92 NSCLC 8.49% | A549/ATCC NSCLC 7.99%
inactive: NCI-H23 lung 36.7% | NCI-H226 lung 31.5% | NCI-H322M lung 40.1% | HOP-62 NSCLC 30.3% | NCI-H460 lung 20% | NCI-H522 lung 34.5% | 786-0 renal 29.8% | COLO 205 colon 66.6% | DU-145 prostate 43.3% | K-562 leukemia 77.6% | MALME-3M melanoma 20.6% | MDA-MB-231 breast 10% | RXF 393 renal 54.7% | SF-268 CNS 78.3% | SF-295 CNS 77.7% | SF-539 CNS 36.6% | UACC-257 melanoma 64.4% | M14 melanoma 51.1%

O=C(Nc1ccc2ncsc2c1)c1csc(Nc2ccc3[nH]ncc3c2)n1
inactive: NCI-H23 lung 62% | NCI-H226 lung 59% | NCI-H322M lung 51.5% | HOP-62 NSCLC 61.7% | NCI-H460 lung 19.5% | HOP-92 NSCLC 67.5% | NCI-H522 lung 24.7% | A549/ATCC NSCLC 44.3% | 786-0 renal 42.8% | COLO 205 colon 31.2% | DU-145 prostate 35.5% | K-562 leukemia 28.1% | MALME-3M melanoma 57.1% | MDA-MB-231 breast 62.9% | RXF 393 renal 13.9% | SF-268 CNS 55.8% | SF-295 CNS 25.5% | SF-539 CNS 22.9% | UACC-257 melanoma 63.8% | M14 melanoma 25.2%

Cc1ccc(/C=C/c2c(C(=O)/C=C/c3ccccc3)c(C)nc3ccccc23)cc1
active: HOP-62 NSCLC -18% | NCI-H460 lung -9.62% | K-562 leukemia 8.62% | MALME-3M melanoma -1.88% | RXF 393 renal -3.35% | SF-539 CNS -23.2%
inactive: NCI-H23 lung 27.5% | NCI-H226 lung 43.6% | NCI-H322M lung 46.8% | HOP-92 NSCLC 89.4% | NCI-H522 lung 11.1% | A549/ATCC NSCLC 30.8% | 786-0 renal 25.8% | COLO 205 colon 12.7% | DU-145 prostate 12.8% | MDA-MB-231 breast 30.8% | SF-268 CNS 54.1% | SF-295 CNS 31.9% | UACC-257 melanoma 12.3% | M14 melanoma 17.6%
